Assay results published in PubChem BioAssay (NCI).
Compounds without any hit were thinned out: in the full panel of roughly 79,000, 15% have a hit. A number with no mark means an inactive call. Calls of active or inactive are those of the source. Rule as the data show it: active = growth inhibition above about 70%; inactive = the rest.

How the values were obtained:
[1] = NCI Yeast Anticancer Drug Screen. Data for the rad50 strain (AID 155);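 also: 0% = growth of vehicle-only cultures of the same strain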; conditions: S. cerevisiae rad50 strain growth inhibition; at 50.0 µM; stronger effect = higher value
Procedure, shortened: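 Cells are treated with compound, grown, and their growth is then scored against vehicle-only cultures of the same repair-deficient yeast strain.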

[2] = NCI Yeast Anticancer Drug Screen. Data for the mec2-1 strain (AID 157); conditions: S. cerevisiae mec2-1 strain, at 50.0 µM, stronger effect = higher value
Procedure, shortened: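 Growth inhibition is read against vehicle-treated controls after compound exposure of the mec2-1 yeast strain, which is defective in DNA damage repair or cell cycle control.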

[3] = NCI Yeast Anticancer Drug Screen. Data for the sgs1 mgt1 strain (AID 161);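 also: 0% = growth of cultures given vehicle only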; conditions: S. cerevisiae sgs1 mgt1 strain, at 50.0 µM, stronger effect = higher value
Procedure, shortened: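 Yeast cells carrying a defined DNA-repair defect were exposed to test compounds. Growth inhibition was measured relative to vehicle-treated controls.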

[4] = NCI Yeast Anticancer Drug Screen. Data for the cln2 rad14 strain (AID 165);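 also: 0% = growth equal to vehicle treated cultures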; conditions: S. cerevisiae cln2 rad14 strain, at 50.0 µM, stronger effect = higher value
Procedure, shortened: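 Growth inhibition, relative to vehicle-treated controls, is the read-out. The test organism is a yeast strain with defined genetic alterations, cln2 rad14.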

[5] = NCI Yeast Anticancer Drug Screen. Data for the bub3 strain (AID 167); conditions: S. cerevisiae bub3 mutant strain, at 50.0 µM, stronger effect = higher value
Procedure, shortened: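 Part of a panel of yeast mutants defective in DNA damage repair or cell cycle regulation. Each strain is grown with compound, and inhibition is calculated relative to solvent-treated cultures.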

[6] = NCI Yeast Anticancer Drug Screen. Data for the mlh1 rad18 strain (AID 175); conditions: S. cerevisiae mlh1 rad18 strain growth inhibition; at 50.0 µM; stronger effect = higher value
Procedure, shortened: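 Cells of a genetically altered yeast strain, deficient in DNA damage repair, were treated with compound. Their growth was then compared with that of vehicle-treated cultures to give inhibition.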

Structure (SMILES) | growth inhibition [1] | growth inhibition [2] | growth inhibition [3] | growth inhibition [4] | growth inhibition [5] | growth inhibition [6]
COc1cccc(-c2nc(-c3cnccn3)n(Cc3ccccc3)n2)c1 | -49.1% | -60.7% | -59.8% | -22% | -46.5% | -38.8%
CCC(C(=O)OC)C1CCCCC1 (stereo unspecified) | 24.8% | -27.8% | -12.3% | -7.65% | -10.7% | 22.4%
CCOC(=O)c1cc(O)cc(=O)n1C1OC(COC(=O)c2ccccc2)C(OC(=O)c2ccccc2)C1OC(=O)c1ccccc1 (stereo unspecified) | 49.5% | -19.4% | 32.6% | 3.35% | -9.15% | -10.8%
CCO/C(O)=c1/s/c(=C(\C#N)c2nc3ccccc3[nH]2)n(-c2ccccc2)c1=N | 11.6% | 3.4% | 2.3% | -37.9% | -20.4% | -26.8%
CC12CC3CC(C)(C1)CC(N=[N+]=[N-])(C3)C2 | -27.4% | -9.6% | -12.1% | 6.15% | -0.8% | -29.5%
CN(C)c1ccc(/C=C(\C#N)c2ccc(Cl)cc2Cl)cc1 | -15.8% | -14.7% | -0.35% | -25.6% | 7% | 0.95%
N#Cc1sc2c(c1OC(=O)c1ccc(C(F)(F)F)cc1)c(=O)n(-c1ccccc1)c(=S)n2-c1ccccc1 | -11.9% | 0.9% | 1.05% | 0.8% | -6.2% | 3.05%
O=c1[nH]ncc2ccc([N+](=O)[O-])cc12 | 6.45% | 7.9% | -1.25% | -1.25% | -2.3% | -6.8%
CC(=O)C1CCC2C3CCC4CC5(CCC4(C)C3C(=O)CC12C)NC(C(=O)O)CS5 (stereo unspecified) | 2.25% | 3.4% | 5.85% | -6.25% | -0.6% | -1.35%
CSC1=C(CCC(C)CCCC(C)CCCC(C)CCCC(C)CCCC(C)CCCC(C)C)C(=O)c2sccc2C1=O (stereo unspecified) | 15.7% | 13.6% | -1.45% | -17.9% | 11.5% | -5.95%
CCCCCCCCCCCCCCCC(=O)OCC1OC(n2cc(F)c(=O)[nH]c2=O)C(NC(=O)N(CCCl)N=O)C(O)C1O (stereo unspecified) | -16.1% | -31.8% | -16.6% | -2.1% | -24.4% | -23.1%
CN(C)c1ncnc2nc[nH]c12 | -14.6% | 0.7% | -6.1% | -14.4% | -2.6% | 16.3%
CN1CCN(CC(=O)N2c3ccccc3Sc3cc4ccccc4cc32)CC1 | 2.3% | -3.3% | -30% | -1.95% | -13.7% | 28.6%
CC(=O)NC(CCCNC(=O)N(C)N=O)C(=O)NCc1ccccc1 (stereo unspecified) | -35% | -26.9% | -15.6% | 6.9% | -21.2% | -13.3%
Cn1ncc2c(=O)[nH]c(-c3ccccc3)nc21 | -0.75% | -8.35% | -5.9% | 3.55% | -3.05% | -6.3%
CCOc1ccc(/C=N/NC(=O)CCCCCCCCC(=O)N/N=C/c2ccc(OCC)c(OC)c2)cc1OC | -25.6% | -5.1% | -27.1% | -27.6% | -1.45% | -8.35%
NC(=O)C(=O)c1ccccc1 | -6.65% | -27.1% | -2% | -3% | -19.6% | -19.7%
OCCc1ccccc1CCO | -29.6% | -17.8% | -13.2% | -16.9% | -5.4% | 8.5%
CCCC(=O)c1c(NOC2OCC(OC(C)=O)C(OC(C)=O)C2OC(C)=O)nc(OC)n(C)c1=O (stereo unspecified) | -24.7% | 3.1% | -40.1% | 6.8% | -15.9% | -16.6%
CC(=O)Nc1ccc(S(=O)(=O)O)c(C(F)(F)F)c1 | 17.1% | 21.1% | 12.6% | -8% | 26.5% | 11.4%
C=C(C)C(=O)O[C@@H]1C[C@@]2(C)O[C@@H]2C[C@H](O)/C(C)=C/[C@H]2OC(=O)C(=C)[C@@H]21 | -19.6% | -33.1% | -22.5% | 0.35% | -16.5% | -43.1%

Structure (SMILES) | growth inhibition [1] | growth inhibition [2] | growth inhibition [3] | growth inhibition [4] | growth inhibition [5] | growth inhibition [6]
CC(C)(c1ccc([N+](=O)[O-])cc1)[N+](=O)[O-] | 11.1% | 10.3% | 1.6% | -7.4% | -11.8% | -4.55%
N#C/C(=N\NC(=O)c1ccccc1)c1ccccc1 | 5.65% | 4.9% | -3.7% | -32.5% | -8.3% | 3.5%
N#CCCN(c1ccc(C=Nc2ccccc2Cl)cc1)S(=O)(=O)c1ccccc1 | -18.1% | -9.8% | -13.7% | 4.25% | -6.5% | 16.2%
COC(=O)c1cc(NC(=O)Nc2ccc(F)c([N+](=O)[O-])c2)cc(C(=O)OC)c1 | 8.9% | 4.85% | -4.6% | 7.3% | -1.3% | 26.8%
NNC(=O)COCC(=O)NN | -17.5% | -27.2% | -24.5% | -9.1% | -15.2% | -25.1%
O=S(=O)(NCCBr)c1ccccc1 | -1.5% | 2.45% | -8.9% | 11.6% | -2% | 2.05%
CCOC(=O)Cc1cc(Cl)c2ccc(Cl)cc2n1 | 32.1% | -2% | 23.2% | 11.6% | 36.4% | 40.4%
Cc1ccccc1C1OC2=C(Nc3ccc(Cl)cc3N2)C1=O (stereo unspecified) | 15.6% | -1.65% | 10.3% | 9.85% | -11.8% | 25.2%
CCOC(=O)/C(F)=C/c1cccc([N+](=O)[O-])c1 | 13.4% | 8.8% | -5.35% | 10.1% | 7.95% | 19.8%
COc1ccc(N(C)CN(C)c2nc(N(C)C)nc(N(C)C)n2)cc1 | -67.8% | -30.8% | -43% | -45.4% | -60.8% | -62.9%
COC(=O)Cc1ccccc1-n1nccc1S(C)=O (stereo unspecified) | 10.2% | -5.05% | 14.3% | -7.65% | 8.6% | 7.45%
CSCCCCCCSC | -0.1% | 5.1% | -2.75% | -27.8% | -5.35% | 5.9%
O=COC1CCCCCC1 | -8.55% | -28.9% | -11.1% | 7.9% | -5.9% | 12.9%
O=C1CC(C(=O)O)CC(=O)CC(C(=O)O)C1 (stereo unspecified) | -0.7% | -13.2% | -10.6% | -33.4% | 14.9% | 18.9%
O=C(O)Cc1cc2cccc([N+](=O)[O-])c2[nH]1 | 1.4% | 6.65% | 8.75% | -1.85% | -16.1% | 9.2%
O=C1CC2COc3ccc(OCCN4CCCC4)cc3C2=NN1c1ccccc1 (stereo unspecified) | -4.75% | 16.9% | -22.7% | -18.9% | 2.15% | 1.1%
COC(=O)c1ccccc1NC(OC)c1cccc([N+](=O)[O-])c1 (stereo unspecified) | 18.6% | 13.4% | 12.1% | 17.7% | 12.6% | 5.55%
N#Cc1c(F)cccc1N1CCSCC1 | 3.5% | -17.8% | 14.3% | 25.4% | 11.5% | -0.55%
C1=CC([P+](Cc2ccccc2)(c2ccccc2)c2ccccc2)CC1 (stereo unspecified) | 81.8% (active) | 65.5% | 55.9% | -1.55% | 52.6% | 52.9%
CCCC1C(C#N)(C#N)C(C#N)=C(N)C1(C)C(C)=O (stereo unspecified) | 3.4% | 6.8% | -18.7% | 0.4% | -23.8% | -34.9%
